In PubChem BioAssay (Tox21):
Results filed as inconclusive are left out. Unmarked numbers belong to inactive results. Unless noted, calls follow the shape of the dose curve; as a rule, active = well fitted cell-killing curve with a large enough effect in the repeat runs (not every such curve was filed as active); inconclusive = weak or mixed curves, or effect the other way; inactive = no such curve, though single readings can be large or run the other way.

Tested on: not listed separately
Experiment: qHTS assay to identify small molecule antagonists of the farnesoid-X-receptor (FXR) signaling pathway - cell viability counter screen (AID 743221); also: nearly all actives have a fitted effect of over 50% in size
Conditions: FXR-bla HEK293T viability, CellTiter-Glo luminescence, 16 h; series mostly up to 62.6 µM; activity change, negative = cytotoxicity: at the top concentration
Procedure, shortened: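 GeneBLAzer FXR-UAS-bla HEK 293T cells, compound plus chenodeoxycholic acid (50 uM final), 16 h at 37 C. CellTiter-Glo added to the same wells after the beta-lactamase read; luminescence read after 30 min at room temperature as viability.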
% is scaled to controls: 0 for no effect and ±100 for the full control effect.

Compared with CC/C=C\CCO, CCC(CC)C(=O)O is higher in “activity change, negative = cytotoxicity” value: 11.1% for the first, 19.1% for the second.

Going from Nc1ncnc2c1ncn2[C@@H]1O[C@H](CO)[C@@H](O)[C@H]1O to NC(=O)c1cc[n+](CC2=C(C(=O)[O-])N3C(=O)[C@@H](NC(=O)Cc4cccs4)[C@H]3SC2)cc1, the “activity change, negative = cytotoxicity” value falls from 8.75% to 1.12%.

First: O=C(OCCN1CCOCC1)c1cccnc1Nc1cccc(C(F)(F)F)c1
Second: O=C(Nc1ccc2c(c1)Cc1ccccc1-2)C(F)(F)F
The “activity change, negative = cytotoxicity” value of the first is lower: -5.23% for the first, 1.77% for the second.

Going from OCCc1ccncc1 to OCCOc1cccc(OCCO)c1, the “activity change, negative = cytotoxicity” value rises from -13.6% to 7.25%.

Compared with CCn1nc(Cc2ccccc2)cc1C1CCN(C[C@H]2C[C@H](N(C)[C@@H](C(=O)O)C(C)C)C[C@@H]2c2cccc(F)c2)CC1, O=C(NC1CCN(CCc2c[nH]c3ccccc23)CC1)c1ccccc1 is lower in “activity change, negative = cytotoxicity” value: 4.89% for the first, -2.59% for the second.

First: CCOC(=O)CC(O)(CC(=O)OCC)C(=O)OCC
Second: CC(C)CCCCCOC(=O)CS
The “activity change, negative = cytotoxicity” value of the first is higher: -2.36% for the first, -16.7% for the second.

First: CCCCCCCCCC(C)C=O (stereo unspecified)
Second: CCCC1CCOC(C)S1 (stereo unspecified)
The “activity change, negative = cytotoxicity” value of the first is lower: -9.42% for the first, 16% for the second.

Compared with CC(=O)S[C@H](C(=O)N[C@H]1Cc2ccccc2[C@H]2CCC[C@@H](C(=O)O)N2C1=O)C(C)C, CC(=O)OCC(=O)[C@@]1(O)CC[C@H]2[C@@H]3CCC4=CC(=O)C=C[C@]4(C)[C@@]3(F)[C@@H](O)C[C@@]21C is higher in “activity change, negative = cytotoxicity” value: -12.5% for the first, -0.389% for the second.

Compared with COC(=O)Cc1cccc2ccccc12, CC(=O)Nc1ccccc1O is higher in “activity change, negative = cytotoxicity” value: 0.879% for the first, 5.74% for the second.

First: Nc1ccccc1Nc1ccccc1
Second: CC1(COc2ccc(CC3SC(=O)NC3=O)cc2)CCCCC1 (stereo unspecified)
The “activity change, negative = cytotoxicity” value of the first is higher: -5.8% for the first, -7.15% for the second.

Compared with CC(C)(C)c1cc(C=O)cc(C(C)(C)C)c1O, C=CC(=O)NC(C)(C)C is higher in “activity change, negative = cytotoxicity” value: -0.446% for the first, 12.9% for the second.

First: C1CCN(CN2CCCCC2)CC1
Second: CC(O)CN (stereo unspecified)
The “activity change, negative = cytotoxicity” value of the first is higher: 4.56% for the first, -2.84% for the second.

With O=c1[nH]nc(-c2ccc([N+](=O)[O-])o2)o1 the “activity change, negative = cytotoxicity” value was -4.74%.

Going from O=C(O)COCC(=O)O to CCc1cnc(C(=O)O)c(C(=O)O)c1, the “activity change, negative = cytotoxicity” value falls from 13.6% [at 81.1 µM] to 9.38% [at 81.1 µM].

First: CCCCOC(=O)CC#N
Second: CC/C=C/CCO
The “activity change, negative = cytotoxicity” value of the first is higher: -0.87% [at 81.1 µM] for the first, -19.8% [at 81.1 µM] for the second.

First: Clc1nc2ccccc2nc1Cl
Second: NC(=O)c1ccccc1C(N)=O
The “activity change, negative = cytotoxicity” value of the first is higher: 4.43% [at 81.1 µM] for the first, -13.4% [at 81.1 µM] for the second.

For COC(=O)C(C)(C)C, the “activity change, negative = cytotoxicity” value was 9.39% [at 81.1 µM].

Target: Vitamin D3 receptor (Homo sapiens) (UniProt P11473)
Experiment: qHTS assay to identify small molecule agonists of the vitamin D receptor (VDR) signaling pathway (AID 743222; calls by dose curve)
Conditions: HEK293T VDR-UAS-bla, beta-lactamase FRET ratio, 16 h; series mostly up to 63.5 µM; activation: at the top concentration
Procedure, shortened: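 Fluorescence from cleaved LiveBLAzer B/G FRET substrate served as readout. VDR-bla cells had been treated 16 h at 37C with test compounds in DMSO, following a 4 h settling period, and substrate was loaded for 2 h at RT.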

Sequence of Vitamin D3 receptor (Homo sapiens) (P11473 whole entry, looked up): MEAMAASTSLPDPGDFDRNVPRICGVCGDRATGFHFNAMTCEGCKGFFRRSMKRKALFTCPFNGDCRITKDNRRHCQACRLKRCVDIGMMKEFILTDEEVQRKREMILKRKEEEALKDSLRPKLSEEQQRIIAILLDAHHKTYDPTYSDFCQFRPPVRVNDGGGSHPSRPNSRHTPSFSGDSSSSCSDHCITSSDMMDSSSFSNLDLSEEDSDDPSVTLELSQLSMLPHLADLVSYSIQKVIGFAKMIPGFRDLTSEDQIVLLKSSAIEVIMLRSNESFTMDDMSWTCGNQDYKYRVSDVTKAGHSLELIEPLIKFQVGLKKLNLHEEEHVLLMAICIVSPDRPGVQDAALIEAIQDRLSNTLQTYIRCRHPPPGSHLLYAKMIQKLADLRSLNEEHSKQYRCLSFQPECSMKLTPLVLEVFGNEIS

Going from CCCCCC1CCC(=O)O1 (stereo unspecified) to CCCC1CCOC(C)S1 (stereo unspecified), the “activation” value rises from 4.9% to 8.76%.

Going from CC/C=C\CCO to CCC(CC)C(=O)O, the “activation” value falls from 3.86% to 1.89%.

Compared with Nc1ncnc2c1ncn2[C@@H]1O[C@H](CO)[C@@H](O)[C@H]1O, NC(=O)c1cc[n+](CC2=C(C(=O)[O-])N3C(=O)[C@@H](NC(=O)Cc4cccs4)[C@H]3SC2)cc1 is higher in “activation” value: 4.15% for the first, 7.34% for the second.

Going from O=C(OCCN1CCOCC1)c1cccnc1Nc1cccc(C(F)(F)F)c1 to O=C(Nc1ccc2c(c1)Cc1ccccc1-2)C(F)(F)F, the “activation” value falls from 1.51% to 0.124%.

Going from OCCc1ccncc1 to OCCOc1cccc(OCCO)c1, the “activation” value rises from -6.12% to -2.1%.

Compared with CCOC(=O)CC(O)(CC(=O)OCC)C(=O)OCC, CC(=O)S[C@H](C(=O)N[C@H]1Cc2ccccc2[C@H]2CCC[C@@H](C(=O)O)N2C1=O)C(C)C is lower in “activation” value: 4.3% for the first, 1.86% for the second.

Compared with CCCCCCCCCC(C)C=O (stereo unspecified), CC(O)CN (stereo unspecified) is higher in “activation” value: -5.35% for the first, 2.37% for the second.

Going from COC(=O)Cc1cccc2ccccc12 to CC(=O)Nc1ccccc1O, the “activation” value rises from -3.25% to 0.324%.

Going from CC(C)(C)c1cc(C=O)cc(C(C)(C)C)c1O to C=CC(=O)NC(C)(C)C, the “activation” value falls from 11.9% to 8.76%.

Going from C1CCN(CN2CCCCC2)CC1 to O=C1CCCN1CCO, the “activation” value rises from -2.59% to -0.619%.

With O=c1[nH]nc(-c2ccc([N+](=O)[O-])o2)o1 the “activation” value was -2.59%.

Compared with O=C(O)COCC(=O)O, CCc1cnc(C(=O)O)c(C(=O)O)c1 is lower in “activation” value: 7.19% [at 81.1 µM] for the first, -3.32% [at 81.1 µM] for the second.

First: CCCCOC(=O)CC#N
Second: C=CCCC
The “activation” value of the first is lower: -12.3% [at 81.1 µM] for the first, 0.23% [at 81.1 µM] for the second.

First: Clc1nc2ccccc2nc1Cl
Second: NC(=O)c1ccccc1
The “activation” value of the first is higher: 4.81% [at 81.1 µM] for the first, -5.8% [at 81.1 µM] for the second.

Going from COC(=O)C(C)(C)C to CC(=O)Nc1cccc(N)c1, the “activation” value rises from -2.18% [at 81.1 µM] to 3.42% [at 81.1 µM].

Compared with NC(=O)c1ccccc1C(N)=O, CC/C=C/CCO is lower in “activation” value: -1.97% [at 81.1 µM] for the first, -3.11% [at 81.1 µM] for the second.

Target: Vitamin D3 receptor (Homo sapiens) (UniProt P11473)
Experiment: qHTS assay to identify small molecule antagonists of the vitamin D receptor (VDR) signaling pathway (AID 743223; active = well fitted inhibition curve with a large enough effect in the signal ratio in the repeat runs, not every such curve was filed as active; the % refers to the signal ratio)
Conditions: VDR-UAS-bla HEK293T, beta-lactamase FRET ratio, 16 h; series mostly up to 61 µM; activity change, negative = inhibition: at the top concentration
Procedure, shortened: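 VDR-bla cells were treated with compound plus 3 nM final 1alpha,25-dihydroxyvitamin D3 for 16 h at 37C. Beta-lactamase reporter read by B/G FRET substrate fluorescence after 2 h at room temperature. qHTS format.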

Going from CCCCCC1CCC(=O)O1 (stereo unspecified) to CCCCCCCCCC(C)C=O (stereo unspecified), the “activity change, negative = inhibition” value rises from 0.406% to 6.82%.

Compared with Nc1ncnc2c1ncn2[C@@H]1O[C@H](CO)[C@@H](O)[C@H]1O, CC(=O)S[C@H](C(=O)N[C@H]1Cc2ccccc2[C@H]2CCC[C@@H](C(=O)O)N2C1=O)C(C)C is higher in “activity change, negative = inhibition” value: -9.69% for the first, -7.07% for the second.

Going from O=C(OCCN1CCOCC1)c1cccnc1Nc1cccc(C(F)(F)F)c1 to C1CCN(CN2CCCCC2)CC1, the “activity change, negative = inhibition” value rises from -10.2% to 2.91%.

Compared with CC(O)CN (stereo unspecified), C=CC(=O)NC(C)(C)C is higher in “activity change, negative = inhibition” value: -11% for the first, 24.3% for the second.

First: Clc1nc2ccccc2nc1Cl
Second: NC(=O)c1ccccc1
The “activity change, negative = inhibition” value of the first is lower: -2.87% [at 78.8 µM] for the first, 0.557% [at 78.8 µM] for the second.

Compared with CC(=O)Nc1cccc(N)c1, CCc1cnc(C(=O)O)c(C(=O)O)c1 is lower in “activity change, negative = inhibition” value: 14.4% [at 78.8 µM] for the first, 12.9% [at 78.8 µM] for the second.

In the case of C=CCCC, the “activity change, negative = inhibition” value was 3.32% [at 78.8 µM].
